The campaign covered roughly 6,200 compounds. About 2,900 (47%) were called active. So high a share suggests a set chosen from earlier hits. Some of the results follow. A number with no mark means an inactive call. Cut-off read from the data, not from the text of the source: active = inhibition above about 50%; inactive = the rest.
Experiment: Mycobacterium tuberculosis growth inhibition, primary screen (AID 1259343)
Conditions: inhibition: at 10 µM, active compounds read high; outcome: 10 uM
For `Cc1ccc(OCC(O)Cn2nnc3ccccc3c2=O)cc1` (stereo not drawn), the inhibition was 35%. Molecule `CCOc1ccc(-c2nnc(SCC#N)o2)cc1` has an inhibition of -18%. In the case of `N#Cc1c(SCc2ccccc2Cl)sc2c(=O)[nH]c(=O)[nH]c12`, the inhibition is reported as 67.2% (active). For `CC1CCCC(NC(=O)c2cc3c(s2)CSC3)C1C` (stereo not drawn), the inhibition was 55.5% (active). `COc1c(F)c(F)c(C(=O)C2C(=O)C=C(c3c(F)c(F)c(OC)c(F)c3F)OC2=O)c(F)c1F` (stereo not drawn) gave an inhibition of 36.4%. Work on `O=C(Nc1ccc(-n2cccn2)nc1)C1CC(c2cccc(F)c2)=NO1` (stereo not drawn) yielded an inhibition of 14.1%. For `O=C(c1cc(-c2cccs2)on1)N1CCCC1`, the inhibition was 51.3% (active). With `CCNC(=S)N1CCN(S(=O)(=O)c2ccc(Cl)s2)CC1` the inhibition was 99.5% (active). In the case of `CNc1nc(C)c(C(=O)c2ccc(C)cc2)s1`, the inhibition is reported as 86.1% (active). In the case of `CC(c1ccc(F)cc1)N(C)C(=O)CN1CC(O)CC1c1cc(F)ccc1F` (stereo not drawn), the inhibition is reported as 84% (active). With `Nc1cc(S(=O)(=O)N2CCCCC2)ccc1Oc1ccc(Cl)cc1` the inhibition was 16.6%. In the case of `Oc1ccc(Cl)cc1Sc1cc(Cl)ccc1O`, the inhibition is reported as 101% (active). With `COC(=O)c1ccc(OCCCCOc2ccccc2OC)cc1` the inhibition was 80.9% (active). For `Cc1cc(=O)[nH]c(-n2nc(C)cc2NC(=O)C2CCCCC2)n1`, the inhibition was 101% (active). In the case of `COc1ccc(/C=C/CN2CCCC(CO)(Cc3cccc(Cl)c3)C2)cc1` (stereo not drawn), the inhibition is reported as “inactive”. In the case of `O=C1OC(c2ccccc2Br)=NC1=Cc1ccc2ccccc2c1`, the inhibition is reported as -28.9%. Work on `O=C(c1c(-c2ccc(Br)cc2)c2ccccc2[nH]c1=O)C(F)(F)F` yielded an inhibition of 18.7%. `CCc1cn[nH]c1C1CCN(c2noc(-c3ccccc3)n2)CC1` gave an inhibition of 20.9%. `CC(C)(C)NC(=O)COc1ccc2oc3c(c2c1)CCCC3` showed an inhibition of 31.6%. For `O=C1N=C2OC=C(C(=O)Nc3ccc(-n4cccn4)cc3)N2CCN1`, the inhibition was 60.6% (active). For `O=C(c1ccco1)N1CCC(Cc2ccc(F)cc2)CC1`, the inhibition was 86.8% (active). Molecule `CC(NC(=O)C=Cc1cccs1)C1CC2CCC1C2` (stereo not drawn) has an inhibition of 36.7%. With `CCc1nc(C)c(C(=O)Nc2ccc(CCC(F)(F)F)cc2)s1` the inhibition was 66.2% (active). For `FC(F)Oc1ccc(NC(=S)Nc2ccc3c(c2)OCCO3)cc1`, the inhibition was 85.3% (active). For `CCCCCCC(=O)NN=Cc1ccc([N+](=O)[O-])cc1`, the inhibition was 77.5% (active). For `CC(C)c1ccc2c(c1O)CC[C@H]1C3=C(CC[C@]21C)C(=O)OC3`, the inhibition was 45%. In the case of `COC(=O)c1ccc(-c2noc(CN3CCC(C(O)Cc4ccccc4)CC3)n2)cc1` (stereo not drawn), the inhibition is reported as 14.8%. Molecule `COc1ccc(OC)c(-c2nc3ccc(Br)cn3c2NC2CCCCC2)c1` has an inhibition of 10.8%. For `O=S(=O)(Nc1ccccc1I)c1ccc(C(F)(F)F)cc1`, the inhibition was 41.5%. With `O=C(NCCc1ccccc1)c1c(O)nc2sccn2c1=O` the inhibition was 1.99%. Molecule `O=S(=O)(c1cccc(Br)c1)N1CCCN(c2ncc(C(F)(F)F)cc2Cl)CC1` has an inhibition of 45%. With `Oc1ccc(NC(=S)Nc2ccc(OC(F)F)cc2)cc1` the inhibition was 94.3% (active). Molecule `CC(=O)N1CCc2cc(-c3nc(COc4ccccc4)sc3C)ccc21` has an inhibition of 37.8%. `Cc1cc(C)cc(-c2nnc(SCc3cc(C)on3)o2)c1` showed an inhibition of 34.2%. In the case of `COc1ccc(-c2cc(C(=O)O)n3nc(C(C)(C)C)cc3n2)cc1`, the inhibition is reported as 53.5% (active). With `CCOC(=O)c1c(N)sc(C(N)=O)c1C` the inhibition was 84.7% (active). With `O=C(Nc1cc(C(F)(F)F)no1)c1ccc(Cl)cc1F` the inhibition was 97.8% (active). In the case of `O=C(NCC1CCN(c2ccccc2)C1)N1CCCC1C1CCCC1` (stereo not drawn), the inhibition is reported as 67.7% (active). With `COc1cccc(C(=O)CSc2nnc(NC(=O)c3cccc(Cl)c3)s2)c1` the inhibition was 55.3% (active). For `O=C1CCCc2c1[nH]c1ccc(-c3ccccc3CO)cc21`, the inhibition was 90.3% (active). `Nc1nc2ccc(Oc3ccc4nc(N)sc4c3)cc2s1` gave an inhibition of 21%. Molecule `COc1ccc(NC(=O)N2CCN(CCCOC(c3ccc(Cl)cc3)c3ccc(Cl)cc3)CC2)cc1` has an inhibition of 10.1%. In the case of `CC(NCc1ccc(C(C)(C)C)cc1)c1ccc(S(C)(=O)=O)cc1` (stereo not drawn), the inhibition is reported as 59.5% (active). With `CCC(NC(=O)Nc1ccc(-c2csnn2)cc1)c1nccs1` (stereo not drawn) the inhibition was -4.07%. In the case of `CC1CCc2nc(NC(=O)c3ccc([N+](=O)[O-])s3)sc2C1` (stereo not drawn), the inhibition is reported as 102% (active). For `CCCOCCn1cc(C2CC=CCC2)nn1` (stereo not drawn), the inhibition was 75.7% (active). `CC(On1nnc2ccc(Cl)cc21)C(=O)NC(=O)NC1CCCCC1` (stereo not drawn) gave an inhibition of 27.5%. `O=C(NC1CC1)c1c(NC(=O)C23CC4CC(CC(C4)C2)C3)sc2c1CCCC2` gave an inhibition of 41.1%. For `CC(NC(=O)c1ccc2ncsc2c1)C1CC2CCC1C2` (stereo not drawn), the inhibition was 5.4%. Molecule `CC(=O)Nc1cccc(N=C2NN=C(C34CC5CC(CC(C5)C3)C4)CS2)c1` has an inhibition of 35.4%. Molecule `Cc1ccc(Oc2ccc(NC(C)C(=O)NC(C)C)cc2)cc1` (stereo not drawn) has an inhibition of 30.7%. In the case of `CCCCCCCCc1nc(=S)[nH][nH]1`, the inhibition is reported as 86.1% (active). For `CCCC(C)NC(=O)COc1ncnc2scc(-c3ccc(C)cc3)c12` (stereo not drawn), the inhibition was 49.2%. For `O=C(Nc1cccc(-c2cccc(Cl)c2)c1)C1CCN(C(=O)c2csnn2)CC1`, the inhibition was -4.87%. `c1cnc(N2CCN(Cc3csc(-c4cccs4)n3)CC2)nc1` showed an inhibition of 40.8%. With `CC(C)C1=CC2=CC[C@H]3[C@](C)(CO)CCC[C@]3(C)C2CC1` (stereo partly drawn) the inhibition was 82.5% (active). For `CCc1ccc(C2=CC(c3ccc(Br)cc3)n3nnnc3N2)cc1` (stereo not drawn), the inhibition was 76.2% (active). Work on `O=C(CSc1ncnc2sc3c(c12)CCC3)N1CCCC1` yielded an inhibition of 18.6%. With `CCCc1nc(-c2ccc(S(N)(=O)=O)cc2)cs1` the inhibition was -6.09%. Molecule `O=C(c1cc(COc2ccc3c(c2)CCCC3)on1)N1CCC(c2ccncc2)CC1` has an inhibition of 36.6%. For `O=C(Cn1nnnc1-c1ccc(Br)cc1)c1ccccc1`, the inhibition was 89.4% (active). In the case of `COCC(O)CN(C)C(=O)c1ccc(Oc2cccc(Br)c2)nc1` (stereo not drawn), the inhibition is reported as 85% (active). In the case of `COC(=O)Nc1cccc(C(=O)N2CCC(C)C3CCCCC32)c1` (stereo not drawn), the inhibition is reported as 27.1%. With `O=c1ccc(-c2ccccc2)nn1Cc1cccc(Cl)c1` the inhibition was 92.4% (active). Molecule `CCN=c1scc(-c2ccc(OC(F)F)cc2)n1N=Cc1ccc2c(c1)OCO2` has an inhibition of -4.29%. For `NC(c1csc(Nc2nncc3ccccc23)n1)c1ccccc1Cl` (stereo not drawn), the inhibition was 58.8% (active). With `O=C(Nc1cccc(-c2cccc(Cl)c2)c1)C1CCN(C(=O)C2CCCO2)CC1` (stereo not drawn) the inhibition was 9.39%. For `CC[n+]1c(-c2ccccc2)c2cc(N)ccc2c2ccc(N)cc21`, the inhibition was 99.5% (active). For `CCOc1ccc(OCCCCOc2ccccc2[N+](=O)[O-])cc1`, the inhibition was 83.2% (active). Molecule `O=C(C1COc2ccccc2O1)N1CCc2onc(-c3cccc(F)c3)c2C1` (stereo not drawn) has an inhibition of 10.6%. With `O=[N+]([O-])c1ccc(Cl)c(S(=O)(=O)Nc2ccc(F)cc2Cl)c1` the inhibition was 78.2% (active). For `CCC1(C)Oc2ccccc2C2CC(c3ccccc3)=NN21` (stereo not drawn), the inhibition was -17%. In the case of `CCOC(=O)C1(CCc2ccccc2)CCCN(Cc2cccn2-c2ncccn2)C1` (stereo not drawn), the inhibition is reported as 13%. For `COc1ccccc1-c1noc(CSc2nc3ccccc3o2)n1`, the inhibition was 89.1% (active). Work on `C=CCn1c(COc2ccc3ccccc3c2)nc2ccccc21` yielded an inhibition of 26.8%. For `Brc1c(-c2ccccc2)nc2ccccn12`, the inhibition was 40%. For `CCCC(C)NC(=O)Cn1cnc2cc(F)ccc2c1=O` (stereo not drawn), the inhibition was 86.9% (active). For `O=C(O)c1cc(-c2ccc(F)cc2)nc2cc(-c3ccccc3)nn12`, the inhibition was 67.1% (active). In the case of `CCCCOc1ccc(C(=O)Nc2cc(C)nn2-c2nc(C)cc(=O)[nH]2)cc1`, the inhibition is reported as 101% (active). With `CCOC(=O)C1(CCOc2ccccc2)CCN(Cc2cc3ccccc3[nH]2)CC1` the inhibition was “inactive”. For `Nc1nn(C(=O)CC2CCCO2)cc1-c1cccc(Cl)c1` (stereo not drawn), the inhibition was 83.6% (active). With `O=C(O)c1cnc(-c2ccc(C(F)(F)F)cc2)s1` the inhibition was 60.4% (active). With `CC(NC(=O)c1ccc([N+](=O)[O-])o1)C1CC2CCC1C2` (stereo not drawn) the inhibition was 101% (active). With `Cc1ccc(-c2ccsc2C(=O)NS(=O)(=O)N2CCCCC2)cc1` the inhibition was 20.7%. `COc1ccc(CNC(=O)c2ccc(Br)cn2)cc1` gave an inhibition of 14.4%. In the case of `CN(C)N=Nc1nc[nH]c1C(N)=O`, the inhibition is reported as 70% (active). Molecule `Cc1cc(=O)n2[nH]cc(-c3ccc(Cl)cc3)c2n1` has an inhibition of -30.9%. Work on `CCN1CCc2nc3ccccc3c(C(=O)NCc3ccc(OC)cc3)c2C1` yielded an inhibition of -11%. `Cc1ccc(NC(=O)NC(=O)CN(Cc2ccco2)C2CC2)cc1C` showed an inhibition of -3.72%. `O=C(Cc1cnn(-c2ccccc2)c1)NCC1CCCCC1` showed an inhibition of 45%. `O=C(NCc1ccc(Cl)cc1)c1cncn1-c1ccc(-c2ccc(F)c(F)c2)cc1` showed an inhibition of -2.19%. For `O=C(NCCc1cccc(C(F)(F)F)c1)c1ccc(CSc2ncn[nH]2)o1`, the inhibition was 36.7%. In the case of `CS(=O)c1ccccc1C(=O)OCc1c(Cl)cccc1Cl` (stereo not drawn), the inhibition is reported as 30.8%. In the case of `Clc1cccc(COc2ccc3c(C4CC4)noc3n2)c1`, the inhibition is reported as 76.8% (active). With `CCOC(=O)c1ccc(NC(=O)CN2CCOC(C)C2)cc1` (stereo not drawn) the inhibition was 92% (active). For `COC(=O)c1ccc(CN(Cc2ccco2)Cc2ccc(C)s2)o1`, the inhibition was 73.9% (active). `O=C(CCCn1c(=O)oc2ccccc21)Nc1cccc(-c2ccsc2)c1` gave an inhibition of 34.8%. `O=C(Cn1ncc(Cl)c(Cl)c1=O)c1cc(F)ccc1F` showed an inhibition of -50.8%. In the case of `Clc1ccc(-n2cccc2CN2CCc3c([nH]c4ccccc34)C2c2ccccn2)nc1` (stereo not drawn), the inhibition is reported as 37.9%. For `O=C(Nc1ccccc1)C1CSCN1S(=O)(=O)c1ccc(Cl)cc1C(F)(F)F` (stereo not drawn), the inhibition was -4.72%. `c1ccc(-n2nnnc2SCCNc2nc3ccccc3[nH]2)cc1` gave an inhibition of 42.9%. In the case of `O=C(C1CCC1)N1CCC(CCc2ccc(-c3ccccc3)cc2)CC1`, the inhibition is reported as 44.8%. Work on `c1ccc(N2CCCC2)c(CNc2nc3ccccc3o2)c1` yielded an inhibition of 34.1%.

— PubChem BioAssay AID1259343 (VanderVen Lab, College of Veterinary Medicine, Cornell …, 2017)
